activity, negative = inhibition, activity change, negative = inhibition and Potency data for 30 molecules are collected here from PubChem BioAssay (Tox21).

Experiment [1] has as its target Acetylcholinesterase (Homo sapiens) (UniProt P22303). The experiment can be described thus: Acetylcholinesterase (AChE) small molecule antagonists: colormetric cell-based qHTS assay (AID 1347395). Note: nearly all actives have a fitted effect of over 30% in size. Note: potency is the fitted concentration of half-maximal effect. The procedure, abridged:
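Neuroblastoma line SH-SY5Y supplied the enzyme; cells were preincubated with compound for 30 min at 37 C and 5% CO2. Acetylthiocholine with DTNB was then added for 90 min at 37 C, and thiocholine was measured by colour.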
For orientation: Quantitative high-throughput screening tests each substance at several concentrations.

Experiment [2] shares this target. The experiment can be described thus: Acetylcholinesterase (AChE) small molecule antagonists: enzyme-based qHTS assay (AID 1347397). Note: nearly all actives have a fitted effect of over 55% in size. Note: potency is the fitted concentration of half-maximal effect. Particulars: Potency: AChE enzyme activity inhibition; outcome: AChE enzyme activity inhibition. The method in brief:
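Colorimetric DTNB read-out of thiocholine released from acetylthiocholine by recombinant human AChE (50 mU/mL as dispensed). Compounds were preincubated 30 min at RT before substrate/DTNB addition, with a 10 min RT reaction.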

The target is the same in experiment [3]. Description: Acetylcholinesterase (AChE) small molecule antagonists: fluorescence cell-based qHTS assay (AID 1347398). Note: nearly all actives have a fitted effect of over 50% in size. Note: potency is the fitted concentration of half-maximal effect. Particulars: Potency: AChE activity; outcome: AChE activity. The procedure, abridged: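 SH-SY5Y, 2,000 cells/well, attached overnight; cmpd 30 min 37 C; acetylthiocholine/Thiolite Green cocktail 40 min RT; fluorescence Ex/Em 490/520 nm.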

For experiment [4] the target is unchanged. Description: Acetylcholinesterase (AChE) small molecule antagonists: enzyme-based qHTS assay with human liver microsomes (AID 1347399). Note: nearly all actives have a fitted effect of over 60% in size. Particulars: Potency: qHTS inhibition; outcome: qHTS inhibition. The procedure, abridged:
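Recombinant human AChE (50 mU/mL in the enzyme mix) and human liver microsomes (0.25 mg/mL final) were preincubated with compound and NADPH (0.25 mg/mL final) for 30 min at 37 C. Acetylthiocholine/DTNB was then added; thiocholine was read colorimetrically after 10 min at room temperature.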

Unmarked numbers belong to inactive results. Results filed as inconclusive are left out. Activity calls are given as the source filed them. Calls come from the whole dose curve.
% is set by controls: 0 for no effect and ±100 for the full control effect.

Acetylcholinesterase (Homo sapiens), sequence (P22303 whole entry, looked up): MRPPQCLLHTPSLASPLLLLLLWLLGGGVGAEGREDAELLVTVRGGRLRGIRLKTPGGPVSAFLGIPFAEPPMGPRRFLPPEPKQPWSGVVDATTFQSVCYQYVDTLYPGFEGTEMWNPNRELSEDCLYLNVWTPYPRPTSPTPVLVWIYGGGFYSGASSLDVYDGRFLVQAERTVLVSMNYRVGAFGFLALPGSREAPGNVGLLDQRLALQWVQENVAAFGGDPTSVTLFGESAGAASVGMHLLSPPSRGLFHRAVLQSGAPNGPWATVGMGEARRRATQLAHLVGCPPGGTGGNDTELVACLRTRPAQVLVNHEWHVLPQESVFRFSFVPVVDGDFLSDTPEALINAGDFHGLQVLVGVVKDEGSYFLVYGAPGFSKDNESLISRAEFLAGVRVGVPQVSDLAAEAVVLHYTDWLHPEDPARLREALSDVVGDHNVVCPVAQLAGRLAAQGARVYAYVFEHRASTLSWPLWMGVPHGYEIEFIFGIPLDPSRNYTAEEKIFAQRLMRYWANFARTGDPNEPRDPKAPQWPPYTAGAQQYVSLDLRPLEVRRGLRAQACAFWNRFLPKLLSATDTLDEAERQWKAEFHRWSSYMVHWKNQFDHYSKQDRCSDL

Turning to `Cc1cc(C)c(N=Nc2c(O)c(S(=O)(=O)O)cc3cc(S(=O)(=O)O)ccc23)cc1C`, the activity, negative = inhibition in experiment [1] was 0.116% [at 10.5 µM]. Moreover, the results for the activity change, negative = inhibition in experiment [2], in experiment [3] and in experiment [4] were 0.136% [at 10.5 µM], -0.662% [at 10.5 µM] and 0.432% [at 10.5 µM], respectively.
As for `CCCCCCCCCOCC1CO1` (stereo not given), the Potency result in experiment [1], in experiment [2], in experiment [3] and in experiment [4] was “inactive” in each case.
As to `C=C[C@H]1CN2CC[C@H]1C[C@H]2[C@H](O)c1ccnc2ccc(OC)cc12`, the Potency result in experiment [1], in experiment [2], in experiment [3] and in experiment [4] was “inactive” in each case.
As to `CS(C)(=O)=O`, the Potency entry in experiment [1], in experiment [2], in experiment [3] and in experiment [4] was “inactive” in each case.
Turning to `NCCCCCCN`, the Potency result in experiment [1], in experiment [2], in experiment [3] and in experiment [4] was “inactive” each time.
Regarding `CCCc1ccc(OCC(=O)N2CCN(C(=O)COc3ccc(CCC)cc3OC)CC2)c(OC)c1`, the Potency entry in experiment [1], in experiment [2], in experiment [3] and in experiment [4] was “inactive” throughout.
Turning to `O=c1c2ccccc2oc2ccccc12`, the Potency entry in experiment [1], in experiment [2], in experiment [3] and in experiment [4] was “inactive” each time.
For the molecule `c1ccc2c(c1)c1cccc3ccc4cccc2c4c31`, the Potency result in experiment [1], in experiment [2], in experiment [3] and in experiment [4] was “inactive” throughout.
Consider `Cc1cc2c(OCC(CNC(C)(C)C)OC(=O)c3ccccc3)cccc2[nH]1` (stereo not given), for which the Potency entry in experiment [1], in experiment [2], in experiment [3] and in experiment [4] was “inactive” in each case.
With `CCCO[Si](OCCC)(OCCC)OCCC`, the Potency result in experiment [1], in experiment [2], in experiment [3] and in experiment [4] was “inactive” in each case.
On to `CCOC(C)=O`, for which the Potency result in experiment [1], in experiment [2], in experiment [3] and in experiment [4] was “inactive” throughout.
In the case of `CCCCOCCOCCOCCCC`, the Potency result in experiment [1], in experiment [2], in experiment [3] and in experiment [4] was “inactive” in each case.
On to `CCCCCCCCCCCC(=O)Cl`, for which the Potency result in experiment [1], in experiment [2], in experiment [3] and in experiment [4] was “inactive” each time.
In the case of `CN(C)CCCN(C)CCCN(C)C`, the Potency entry in experiment [1], in experiment [2], in experiment [3] and in experiment [4] was “inactive” in each case.
With `CCO[Si](CCCCl)(OCC)OCC`, the Potency entry in experiment [1], in experiment [2], in experiment [3] and in experiment [4] was “inactive” in each case.
Regarding `Cc1oc(-c2ccccc2)nc1CCOc1ccc(C[C@H](Nc2ccccc2C(=O)c2ccccc2)C(=O)O)cc1`, the Potency result in experiment [1], in experiment [3] and in experiment [4] was “inactive” each time. Besides, in experiment [2], the Potency was 56.4 µM (active).
As to `O=S(=O)(Cl)c1c(Cl)cccc1Cl`, the Potency result in experiment [1], in experiment [2], in experiment [3] and in experiment [4] was “inactive” throughout.
Turning to `CC(=O)/C=C/C1=C(C)CCCC1(C)C`, the Potency in experiment [1] was 35.6 µM (active); in experiment [3], 10.2 µM (active). Besides, the Potency entry in experiment [2] and in experiment [4] was “inactive” each time.
For the molecule `O=C(O)CC(=O)C(=O)O`, the Potency result in experiment [1], in experiment [2], in experiment [3] and in experiment [4] was “inactive” in each case.
As to `COCN(COC)c1nc(N(COC)COC)nc(N(COC)COC)n1`, the Potency result in experiment [1], in experiment [2], in experiment [3] and in experiment [4] was “inactive” in each case.
Consider `NCCOCCN`, for which the Potency entry in experiment [1], in experiment [2], in experiment [3] and in experiment [4] was “inactive” throughout.
Turning to `CCOC(=O)[C@H](O)[C@@H](O)C(=O)OCC`, the Potency entry in experiment [1], in experiment [2], in experiment [3] and in experiment [4] was “inactive” in each case.
With `OC[C@H]1O[C@@H](O[C@H]2[C@H](O)[C@@H](O)[C@H](O)O[C@@H]2CO)[C@H](O)[C@@H](O)[C@H]1O`, the Potency result in experiment [1], in experiment [2], in experiment [3] and in experiment [4] was “inactive” in each case.
Turning to `COC(=O)c1ccccc1C(=O)O`, the Potency entry in experiment [1], in experiment [2], in experiment [3] and in experiment [4] was “inactive” in each case.
As for `Nc1ncn([C@H]2C[C@H](O)[C@@H](CO)O2)c(=O)n1`, the Potency result in experiment [1], in experiment [2], in experiment [3] and in experiment [4] was “inactive” in each case.
`CC/C=C\CCOC(=O)CCCCC`: the Potency result in experiment [1], in experiment [2], in experiment [3] and in experiment [4] was “inactive” throughout.
For the molecule `CCC(C)CO` (stereo not given), the Potency result in experiment [1], in experiment [2], in experiment [3] and in experiment [4] was “inactive” throughout.
As to `Cc1ccc(-c2cc(C(F)(F)F)nn2-c2ccc(S(N)(=O)=O)cc2)cc1`, the Potency result in experiment [1], in experiment [2], in experiment [3] and in experiment [4] was “inactive” throughout.
Regarding `O=C(O)Cn1cnnn1`, the Potency result in experiment [1], in experiment [2], in experiment [3] and in experiment [4] was “inactive” each time.
For the molecule `O=S(=O)(O)c1ccc2ccccc2c1`, the Potency result in experiment [1], in experiment [2], in experiment [3] and in experiment [4] was “inactive” each time.
